# Test results taken from article PMC7862700, “An all-to-all approach to the identification of sequence-specific readers for epigenetic DNA modifications on cytosine”.
# How the values were obtained:
# Assay in all cases: DAPPL (digital affinity profiling via proximity ligation, sequencing); 10 mM Tris-HCl pH 7.5, 50 mM NaCl, 1 mM DTT, 4% glycerol, room temperature, 30 min; GST-TFs on glutathione beads, 16-mer random dsDNA library, 0.1% formaldehyde crosslink after washing; high values mean tight binding
# FLI1 = biological target: T1, FLI1 (Homo sapiens, UniProt Q01543 1-452); conditions: protein: recombinant; tags: N-terminal GST; dsDNA, one strand shown
# T1 sequence: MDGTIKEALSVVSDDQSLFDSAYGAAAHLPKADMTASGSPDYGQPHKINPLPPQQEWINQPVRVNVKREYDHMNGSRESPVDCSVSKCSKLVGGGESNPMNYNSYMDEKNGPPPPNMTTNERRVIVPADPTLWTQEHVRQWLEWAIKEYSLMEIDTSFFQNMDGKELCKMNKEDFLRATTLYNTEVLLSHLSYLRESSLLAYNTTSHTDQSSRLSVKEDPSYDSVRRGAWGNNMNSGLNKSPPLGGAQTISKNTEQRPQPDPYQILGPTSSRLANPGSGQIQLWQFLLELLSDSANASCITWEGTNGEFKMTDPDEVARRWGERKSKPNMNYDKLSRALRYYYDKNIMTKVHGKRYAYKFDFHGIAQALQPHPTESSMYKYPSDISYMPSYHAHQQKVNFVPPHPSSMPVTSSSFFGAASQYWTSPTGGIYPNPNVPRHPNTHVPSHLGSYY
# Summary of the method: (§1)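 Binding signal is each hexamer's read frequency for a factor divided by its frequency in the tag-only sample. The factors were GST-fused human transcription factors from yeast, captured on glutathione beads, DNA-barcoded and pooled with that sample. Pools were incubated with 200 nmole of a random double-stranded 16-mer DNA library in Tris/NaCl/DTT/glycerol buffer at room temperature for 30 min, then washed, crosslinked with 0.1% formaldehyde, proximity-ligated with BsaI/T4 ligase (1 h, 37 °C), PCR-amplified and sequenced on an Illumina NextSeq500.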
# ELK1 = biological target: T2, ELK1 (Homo sapiens, UniProt P19419 1-428); conditions: protein: recombinant; tags: N-terminal GST; dsDNA, one strand shown
# T2 sequence: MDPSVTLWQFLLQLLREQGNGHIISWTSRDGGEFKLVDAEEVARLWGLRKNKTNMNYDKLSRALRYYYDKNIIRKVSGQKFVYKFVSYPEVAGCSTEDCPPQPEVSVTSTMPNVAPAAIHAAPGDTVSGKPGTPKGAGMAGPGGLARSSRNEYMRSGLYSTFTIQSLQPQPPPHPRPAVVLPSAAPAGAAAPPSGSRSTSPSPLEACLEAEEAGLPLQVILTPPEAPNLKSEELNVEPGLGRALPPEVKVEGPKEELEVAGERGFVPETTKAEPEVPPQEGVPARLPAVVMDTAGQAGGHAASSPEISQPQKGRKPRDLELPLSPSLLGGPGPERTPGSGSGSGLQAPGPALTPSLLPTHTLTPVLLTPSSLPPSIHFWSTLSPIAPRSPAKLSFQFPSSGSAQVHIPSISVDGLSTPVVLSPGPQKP
# Summary of the method: as §1
# GABPA = biological target: T3, GABPA (Homo sapiens, UniProt Q06546 1-454); conditions: protein: recombinant; tags: N-terminal GST; dsDNA, one strand shown
# T3 sequence: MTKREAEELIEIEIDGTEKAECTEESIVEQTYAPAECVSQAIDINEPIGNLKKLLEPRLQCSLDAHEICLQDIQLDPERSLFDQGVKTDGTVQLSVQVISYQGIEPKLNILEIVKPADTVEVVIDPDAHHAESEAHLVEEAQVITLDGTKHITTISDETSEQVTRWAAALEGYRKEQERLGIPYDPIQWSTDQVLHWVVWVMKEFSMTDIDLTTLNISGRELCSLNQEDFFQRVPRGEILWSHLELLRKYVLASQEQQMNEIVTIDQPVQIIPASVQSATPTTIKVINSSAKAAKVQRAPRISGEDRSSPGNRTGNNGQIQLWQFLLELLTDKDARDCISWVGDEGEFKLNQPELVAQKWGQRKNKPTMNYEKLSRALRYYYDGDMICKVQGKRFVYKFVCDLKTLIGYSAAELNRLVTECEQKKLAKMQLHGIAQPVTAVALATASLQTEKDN
# Summary of the method: as §1
# ERG = biological target: T4, ERG (Homo sapiens, UniProt P11308 1-479); conditions: protein: recombinant; tags: N-terminal GST; dsDNA, one strand shown
# T4 sequence: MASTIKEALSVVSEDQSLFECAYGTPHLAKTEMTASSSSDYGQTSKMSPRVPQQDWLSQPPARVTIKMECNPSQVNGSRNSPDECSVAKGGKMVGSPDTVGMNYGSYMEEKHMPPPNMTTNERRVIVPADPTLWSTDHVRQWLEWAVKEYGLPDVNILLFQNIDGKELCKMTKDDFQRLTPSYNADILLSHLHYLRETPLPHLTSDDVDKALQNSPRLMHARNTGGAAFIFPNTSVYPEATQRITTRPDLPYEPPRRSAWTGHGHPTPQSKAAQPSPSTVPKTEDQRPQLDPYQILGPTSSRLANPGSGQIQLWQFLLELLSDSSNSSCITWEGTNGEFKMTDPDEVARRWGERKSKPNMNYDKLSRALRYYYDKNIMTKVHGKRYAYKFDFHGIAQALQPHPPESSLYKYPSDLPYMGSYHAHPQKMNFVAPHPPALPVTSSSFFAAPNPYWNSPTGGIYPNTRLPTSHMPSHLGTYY
# Summary of the method: as §1
# ELF1 = ELF1 (Homo sapiens, UniProt P32519 1-619); conditions: protein: recombinant; tags: N-terminal GST; dsDNA, one strand shown
# ELF1, sequence (P32519 whole entry): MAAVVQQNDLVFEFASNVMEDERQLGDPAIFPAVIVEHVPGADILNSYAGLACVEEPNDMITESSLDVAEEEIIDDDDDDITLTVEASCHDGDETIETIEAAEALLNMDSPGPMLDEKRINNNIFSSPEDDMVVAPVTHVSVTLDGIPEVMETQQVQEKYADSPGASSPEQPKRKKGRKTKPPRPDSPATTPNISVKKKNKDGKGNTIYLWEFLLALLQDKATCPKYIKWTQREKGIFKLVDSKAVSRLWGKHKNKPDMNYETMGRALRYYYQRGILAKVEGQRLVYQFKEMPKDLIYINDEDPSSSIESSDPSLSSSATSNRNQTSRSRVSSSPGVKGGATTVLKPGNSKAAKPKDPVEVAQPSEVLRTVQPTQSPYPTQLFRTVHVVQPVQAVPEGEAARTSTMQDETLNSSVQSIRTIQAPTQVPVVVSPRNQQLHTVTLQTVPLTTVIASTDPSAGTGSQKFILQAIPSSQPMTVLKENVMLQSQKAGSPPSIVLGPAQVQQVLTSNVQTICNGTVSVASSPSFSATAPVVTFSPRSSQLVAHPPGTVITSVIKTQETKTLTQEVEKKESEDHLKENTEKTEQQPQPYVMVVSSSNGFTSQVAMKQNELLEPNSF
# Summary of the method: as §1
# EHF = biological target: T5, EHF (Homo sapiens, UniProt Q9NZC4 1-300); conditions: protein: recombinant; tags: N-terminal GST; dsDNA, one strand shown
# T5 sequence: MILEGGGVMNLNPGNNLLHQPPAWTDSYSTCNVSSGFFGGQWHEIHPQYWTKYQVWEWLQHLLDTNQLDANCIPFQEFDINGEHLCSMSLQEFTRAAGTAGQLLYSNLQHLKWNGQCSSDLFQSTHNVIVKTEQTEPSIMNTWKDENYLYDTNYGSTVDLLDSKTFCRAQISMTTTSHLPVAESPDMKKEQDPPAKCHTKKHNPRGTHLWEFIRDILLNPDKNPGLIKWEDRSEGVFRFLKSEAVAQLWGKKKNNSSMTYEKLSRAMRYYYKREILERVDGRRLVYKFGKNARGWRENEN
# Summary of the method: as §1
# SPI1 = SPI1 (Homo sapiens, UniProt P17947 1-270); conditions: protein: recombinant; tags: N-terminal GST; dsDNA, one strand shown
# Summary of the method: as §1
# SPIB = SPIB (Homo sapiens, UniProt Q01892 1-262); conditions: protein: recombinant; tags: N-terminal GST; dsDNA, one strand shown
# SPIB, sequence (Q01892 whole entry): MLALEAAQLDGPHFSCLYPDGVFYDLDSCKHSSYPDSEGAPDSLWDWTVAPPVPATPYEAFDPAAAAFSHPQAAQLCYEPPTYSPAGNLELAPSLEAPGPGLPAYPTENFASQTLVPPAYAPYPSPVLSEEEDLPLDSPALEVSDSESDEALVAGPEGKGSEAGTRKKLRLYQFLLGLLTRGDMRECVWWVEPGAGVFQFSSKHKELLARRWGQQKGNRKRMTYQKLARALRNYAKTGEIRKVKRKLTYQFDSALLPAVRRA
# Summary of the method: as §1
# ELK3 = biological target: T6, ELK3 (Homo sapiens, UniProt P41970 1-407); conditions: protein: recombinant; tags: N-terminal GST; dsDNA, one strand shown
# T6 sequence: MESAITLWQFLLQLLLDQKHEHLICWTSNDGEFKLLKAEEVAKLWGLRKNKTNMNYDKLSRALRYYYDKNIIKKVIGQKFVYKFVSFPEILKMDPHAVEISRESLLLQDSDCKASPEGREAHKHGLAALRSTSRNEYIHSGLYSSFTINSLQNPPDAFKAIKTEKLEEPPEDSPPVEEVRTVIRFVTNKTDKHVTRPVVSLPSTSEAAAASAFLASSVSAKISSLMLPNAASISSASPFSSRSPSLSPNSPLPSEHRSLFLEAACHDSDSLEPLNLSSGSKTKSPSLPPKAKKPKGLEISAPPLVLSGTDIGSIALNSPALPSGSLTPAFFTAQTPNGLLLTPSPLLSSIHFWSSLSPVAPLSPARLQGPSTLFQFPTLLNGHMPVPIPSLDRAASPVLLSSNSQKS
# Summary of the method: as §1
# FEV = biological target: T7, FEV (Homo sapiens, UniProt Q99581 1-238); conditions: protein: recombinant; tags: N-terminal GST; dsDNA, one strand shown
# T7 sequence: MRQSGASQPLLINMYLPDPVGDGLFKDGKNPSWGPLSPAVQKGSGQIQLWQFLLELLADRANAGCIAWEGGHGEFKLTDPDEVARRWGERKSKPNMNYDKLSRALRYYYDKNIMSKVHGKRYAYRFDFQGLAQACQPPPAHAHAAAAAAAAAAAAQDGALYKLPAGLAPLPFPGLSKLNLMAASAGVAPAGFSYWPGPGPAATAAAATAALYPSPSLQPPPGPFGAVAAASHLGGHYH
# Summary of the method: as §1
# ETV5 = ETV5 (Homo sapiens, UniProt P41161 1-510); conditions: protein: recombinant; tags: N-terminal GST; dsDNA, one strand shown
# ETV5, sequence (P41161 whole entry): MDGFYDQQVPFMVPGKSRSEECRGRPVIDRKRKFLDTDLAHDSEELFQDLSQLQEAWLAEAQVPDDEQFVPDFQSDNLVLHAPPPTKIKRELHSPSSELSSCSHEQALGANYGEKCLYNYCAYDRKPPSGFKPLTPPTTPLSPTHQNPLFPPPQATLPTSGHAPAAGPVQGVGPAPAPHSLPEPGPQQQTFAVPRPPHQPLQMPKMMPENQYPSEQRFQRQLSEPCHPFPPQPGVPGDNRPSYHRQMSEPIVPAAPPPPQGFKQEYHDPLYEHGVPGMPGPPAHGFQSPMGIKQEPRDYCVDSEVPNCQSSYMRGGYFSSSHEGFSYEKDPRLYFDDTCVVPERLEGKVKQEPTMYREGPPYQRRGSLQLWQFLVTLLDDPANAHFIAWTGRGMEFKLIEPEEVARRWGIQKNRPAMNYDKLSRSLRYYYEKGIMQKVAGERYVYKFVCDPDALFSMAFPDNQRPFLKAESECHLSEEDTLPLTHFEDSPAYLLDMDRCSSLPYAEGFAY
# Summary of the method: as §1
# HSF1 = HSF1 (Homo sapiens, UniProt Q00613 1-529); conditions: protein: recombinant; tags: N-terminal GST; chain copies: 3; dsDNA, one strand shown
# HSF1, sequence (Q00613 whole entry): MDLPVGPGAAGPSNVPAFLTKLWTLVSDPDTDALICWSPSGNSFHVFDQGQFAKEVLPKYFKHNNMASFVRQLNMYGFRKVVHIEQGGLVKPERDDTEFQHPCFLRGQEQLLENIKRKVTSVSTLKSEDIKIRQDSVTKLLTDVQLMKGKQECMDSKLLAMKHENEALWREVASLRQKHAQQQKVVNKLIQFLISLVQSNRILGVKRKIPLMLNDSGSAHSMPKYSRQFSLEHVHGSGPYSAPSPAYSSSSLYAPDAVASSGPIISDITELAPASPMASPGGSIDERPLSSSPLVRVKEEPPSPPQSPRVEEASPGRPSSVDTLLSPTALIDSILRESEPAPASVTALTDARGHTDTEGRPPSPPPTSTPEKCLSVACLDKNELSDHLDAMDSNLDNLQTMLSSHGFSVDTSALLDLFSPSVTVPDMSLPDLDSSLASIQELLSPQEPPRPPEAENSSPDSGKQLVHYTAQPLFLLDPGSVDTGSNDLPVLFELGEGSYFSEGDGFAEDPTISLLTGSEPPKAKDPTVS
# Summary of the method: as §1
# SPIC = biological target: T8, SPIC (Homo sapiens, UniProt Q8N5J4 1-248); conditions: protein: recombinant; tags: N-terminal GST; dsDNA, one strand shown
# T8 sequence: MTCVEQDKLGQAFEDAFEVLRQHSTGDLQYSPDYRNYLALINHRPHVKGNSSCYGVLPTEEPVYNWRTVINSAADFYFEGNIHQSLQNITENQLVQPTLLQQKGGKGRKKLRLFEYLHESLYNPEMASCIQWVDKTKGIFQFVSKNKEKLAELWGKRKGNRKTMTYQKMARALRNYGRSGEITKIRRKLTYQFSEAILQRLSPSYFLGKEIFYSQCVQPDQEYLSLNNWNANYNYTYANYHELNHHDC
# Summary of the method: as §1
# ELF4 = ELF4 (Homo sapiens, UniProt Q99607 1-663); conditions: protein: recombinant; tags: N-terminal GST; dsDNA, one strand shown
# ELF4, sequence (Q99607 whole entry): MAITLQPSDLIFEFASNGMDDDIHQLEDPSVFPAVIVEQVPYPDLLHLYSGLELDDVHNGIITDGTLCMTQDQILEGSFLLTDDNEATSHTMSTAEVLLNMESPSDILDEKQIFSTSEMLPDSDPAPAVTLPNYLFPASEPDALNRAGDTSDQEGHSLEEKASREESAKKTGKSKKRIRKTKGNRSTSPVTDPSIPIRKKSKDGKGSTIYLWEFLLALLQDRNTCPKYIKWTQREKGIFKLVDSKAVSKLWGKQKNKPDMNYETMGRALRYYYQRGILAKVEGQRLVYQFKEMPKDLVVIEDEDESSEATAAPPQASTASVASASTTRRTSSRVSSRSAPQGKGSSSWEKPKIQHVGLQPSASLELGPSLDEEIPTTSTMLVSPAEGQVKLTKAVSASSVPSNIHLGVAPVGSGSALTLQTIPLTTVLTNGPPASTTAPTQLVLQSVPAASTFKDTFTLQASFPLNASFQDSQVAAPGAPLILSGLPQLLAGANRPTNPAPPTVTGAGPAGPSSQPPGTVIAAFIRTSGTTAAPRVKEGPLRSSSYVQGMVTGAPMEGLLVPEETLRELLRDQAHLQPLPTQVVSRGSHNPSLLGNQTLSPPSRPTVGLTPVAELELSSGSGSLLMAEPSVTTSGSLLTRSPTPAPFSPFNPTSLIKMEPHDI
# Summary of the method: as §1
# ELK4 = biological target: T9, ELK4 (Homo sapiens, UniProt P28324-2 1-405); conditions: protein: recombinant; tags: N-terminal GST; dsDNA, one strand shown
# T9 sequence: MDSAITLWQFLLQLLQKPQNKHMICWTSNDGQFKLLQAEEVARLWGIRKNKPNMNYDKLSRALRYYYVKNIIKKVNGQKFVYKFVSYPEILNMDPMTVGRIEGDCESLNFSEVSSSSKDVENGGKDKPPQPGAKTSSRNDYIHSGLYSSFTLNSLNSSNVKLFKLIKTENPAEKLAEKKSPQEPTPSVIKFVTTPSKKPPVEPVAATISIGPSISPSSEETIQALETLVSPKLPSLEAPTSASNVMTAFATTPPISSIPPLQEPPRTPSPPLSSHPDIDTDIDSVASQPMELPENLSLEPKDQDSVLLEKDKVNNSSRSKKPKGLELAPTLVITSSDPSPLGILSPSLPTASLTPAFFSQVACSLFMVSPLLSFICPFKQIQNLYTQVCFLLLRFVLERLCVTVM
# Summary of the method: as §1
# ETV2 = biological target: T10, ETV2 (Homo sapiens, UniProt O00321 1-342); conditions: protein: recombinant; tags: N-terminal GST; dsDNA, one strand shown
# T10 sequence: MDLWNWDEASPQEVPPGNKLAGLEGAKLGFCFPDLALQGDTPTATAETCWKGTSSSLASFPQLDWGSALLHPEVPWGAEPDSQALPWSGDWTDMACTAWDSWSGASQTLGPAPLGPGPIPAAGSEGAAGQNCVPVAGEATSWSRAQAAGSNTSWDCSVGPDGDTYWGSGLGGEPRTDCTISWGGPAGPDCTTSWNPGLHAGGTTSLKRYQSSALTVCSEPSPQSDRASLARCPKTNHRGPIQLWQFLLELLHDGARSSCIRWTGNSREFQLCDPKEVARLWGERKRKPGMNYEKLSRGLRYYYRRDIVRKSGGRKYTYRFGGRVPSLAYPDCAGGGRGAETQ
# Summary of the method: as §1
# ELF3 = biological target: T11, ELF3 (Homo sapiens, UniProt P78545 1-371); conditions: protein: recombinant; tags: N-terminal GST; dsDNA, one strand shown
# T11 sequence: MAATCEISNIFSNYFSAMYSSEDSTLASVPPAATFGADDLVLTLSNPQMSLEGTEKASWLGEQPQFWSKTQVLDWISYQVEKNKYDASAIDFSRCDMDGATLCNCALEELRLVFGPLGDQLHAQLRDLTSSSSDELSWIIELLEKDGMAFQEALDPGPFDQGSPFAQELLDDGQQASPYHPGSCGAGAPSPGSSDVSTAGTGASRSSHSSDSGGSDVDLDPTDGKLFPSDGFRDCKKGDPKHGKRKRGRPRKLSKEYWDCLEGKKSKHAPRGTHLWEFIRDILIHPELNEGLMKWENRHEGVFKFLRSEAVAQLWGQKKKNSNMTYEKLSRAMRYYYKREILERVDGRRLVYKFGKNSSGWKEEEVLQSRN
# Summary of the method: as §1
# CRX = CRX (Homo sapiens, UniProt O43186 1-299); conditions: protein: recombinant; tags: N-terminal GST; dsDNA, one strand shown
# CRX, sequence (O43186 whole entry): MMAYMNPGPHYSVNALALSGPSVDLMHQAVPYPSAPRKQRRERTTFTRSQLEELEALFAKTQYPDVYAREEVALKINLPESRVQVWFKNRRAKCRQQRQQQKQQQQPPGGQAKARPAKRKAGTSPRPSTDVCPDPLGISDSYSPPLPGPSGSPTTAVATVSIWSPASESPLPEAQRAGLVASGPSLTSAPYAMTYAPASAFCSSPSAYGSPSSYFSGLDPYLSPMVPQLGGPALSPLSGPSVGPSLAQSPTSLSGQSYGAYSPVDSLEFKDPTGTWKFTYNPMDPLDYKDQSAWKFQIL
# Summary of the method: as §1
# ETV1 = ETV1 (Homo sapiens, UniProt P50549 1-477); conditions: protein: recombinant; tags: N-terminal GST; dsDNA, one strand shown
# ETV1, sequence (P50549 whole entry): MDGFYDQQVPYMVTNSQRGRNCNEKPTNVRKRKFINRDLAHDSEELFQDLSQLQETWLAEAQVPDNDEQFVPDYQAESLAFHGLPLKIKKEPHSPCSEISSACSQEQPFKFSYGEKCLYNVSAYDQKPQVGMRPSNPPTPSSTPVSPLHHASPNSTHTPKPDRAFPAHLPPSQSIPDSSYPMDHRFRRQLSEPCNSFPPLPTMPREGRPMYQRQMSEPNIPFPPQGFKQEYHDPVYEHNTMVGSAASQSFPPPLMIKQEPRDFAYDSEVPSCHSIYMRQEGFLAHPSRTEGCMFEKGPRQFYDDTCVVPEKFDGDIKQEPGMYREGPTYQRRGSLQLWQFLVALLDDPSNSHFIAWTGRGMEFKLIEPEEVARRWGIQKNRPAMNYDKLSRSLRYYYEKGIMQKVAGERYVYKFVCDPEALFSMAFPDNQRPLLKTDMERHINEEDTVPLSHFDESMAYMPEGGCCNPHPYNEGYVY
# Summary of the method: as §1
sequence,measurement,setting,value
TACGGC,binding signal,FLI1,"1.18 fold enrichment (6-mer frequency, TF over GST control)"
same,binding signal,ELK1,"1.25 fold enrichment (6-mer frequency, TF over GST control)"
same,binding signal,GABPA,"1.23 fold enrichment (6-mer frequency, TF over GST control)"
same,binding signal,ERG,"1.24 fold enrichment (6-mer frequency, TF over GST control)"
same,binding signal,ELF1,"1.18 fold enrichment (6-mer frequency, TF over GST control)"
same,binding signal,EHF,"1.2 fold enrichment (6-mer frequency, TF over GST control)"
same,binding signal,SPI1,"1.18 fold enrichment (6-mer frequency, TF over GST control)"
same,binding signal,SPIB,"1.25 fold enrichment (6-mer frequency, TF over GST control)"
same,binding signal,ELK3,"1.16 fold enrichment (6-mer frequency, TF over GST control)"
same,binding signal,FEV,"1.15 fold enrichment (6-mer frequency, TF over GST control)"
same,binding signal,ETV5,"1.15 fold enrichment (6-mer frequency, TF over GST control)"
same,binding signal,HSF1,"1.02 fold enrichment (6-mer frequency, TF over GST control)"
same,binding signal,SPIC,"1.05 fold enrichment (6-mer frequency, TF over GST control)"
same,binding signal,ELF4,"1.28 fold enrichment (6-mer frequency, TF over GST control)"
same,binding signal,ELK4,"1.19 fold enrichment (6-mer frequency, TF over GST control)"
same,binding signal,ETV2,"1.12 fold enrichment (6-mer frequency, TF over GST control)"
same,binding signal,ELF3,"1.14 fold enrichment (6-mer frequency, TF over GST control)"
same,binding signal,CRX,"1.2 fold enrichment (6-mer frequency, TF over GST control)"
same,binding signal,ETV1,"1.14 fold enrichment (6-mer frequency, TF over GST control)"
